Consider 40 compounds from PubChem BioAssay (NCATS).

Records with an inconclusive call do not appear. Unmarked numbers belong to inactive results. Activity calls are given as the source filed them. The call rests on the fitted dose curve; in most records, active means well fitted activation curve with a large enough effect; inconclusive means small, poorly fitted or top-dose-only effect; inactive means flat fitted curve, though single readings scatter.
Potency means the concentration at half of the fitted maximal effect.

The nature of the test: qHTS for Activators of p53 Stress Response Pathway screened against the NCATS CANVASS Library (AID 1347388). On activation: 0% is about no effect. The settings on record: p53RE-bla HCT-116, beta-lactamase reporter, 16 h; series mostly up to 46.1 µM; activation: at the top concentration. An excerpt: Natural products and their derivatives continue to be wellsprings of nascent therapeutic potential. However, many laboratories have limited resources for biological evaluation, leaving their previously isolated or synthesized compounds largely or completely untested. To address this issue, the Canvass library of natural products was assembled (https://tripod.nih.gov/canvass), in collaboration with academic and industry researchers, for quantitative high-throughput screening (qHTS) across a diverse set of cell-based and biochemical assays. The pure (>85% purity by liquid chromatography/mass spectrometry [LC/MS]) Canvass library of 346 natural products were submitted by 45 academic laboratories and companies around the world. We collected pure natural products to circumvent deconvolution and structure elucidation due to time and resource limitations. The library was formatted into 1536-well plates and evaluated in 50 qHTS (in an 11-pnt concentration series) bioassays with broad scope of disease-relevant mechanisms. The resulting data set from 50 different assays was then systematically analyzed to identify overall trends and specific natural products with interesting biological activities. Reported herein are the results of each individual qHTS and their corresponding assay protocol. This assay measures compound activation of the p53 signaling pathway in cells using a beta-lactamase reporter gene. The p53RE-bla HCT-116 cell line (Invitrogen) contains a stably integrated beta-lactamase reporter gene under control of the p53 response elements. The activation of the report gene under culture conditions can be detected by fluorescence intensity. National Center for Advancing Translational Sciences (NCATS), Rockville, MD National Institute of Health (NIH), Bethesda, Maryland
p53-screen protocol: 1. In black-clear bottom 1536-well plate, 5 uL of p53RE-bla HCT-116 cell suspension was dispensed using a Multidrop Combi (Thermo Fisher Scientific) at a final concentration of 4000 cells / well. 2. The assay plates were incubated for 5 hours at 37C, 5% CO2. 3. […] of compounds (in DMSO; columns 5-48), vehicle control DMSO, and positive control were pin transferred into the assay plates using the Kalypsis pin tool (Wako USA) equipped with a 1536-well pin heads. This yields a final CANVASS compound concentration of 0.4 nM - […]. 4. The assay plates were incubated for 16 hours at 37C, 5% CO2. 5. After incubation, 1 uL of CCF4 dye was added per well using the BioRAPTR dispenser 6. The plates were incubated for 2 hours at room temperature. 7. The fluorescence readout was obtained using the EnVision microplate reader (PerkinElmer) equipped with a 405 nm excitation and 460 nm and 530 nm emission filters. The ratio of 460 nm / 530 nm readout was calculated and used for data analysis. 8. To access cellular viability and compound toxicity, 4 uL of CellTiter-Glo was added to the wells using the BioRAPTR dispenser. 9. The assay plates were further incubated for 30 minutes at room temperature. 10. Luminescence signal was obtained using the ViewLux plate reader (PerkinElmer) using the clear emission filter and 1x binning, 2 second exposure settings.
On the technique in general: qHTS replaces the single test concentration by a dilution series.
With `CC1(C)CCC[C@]2(C)[C@@H]1CC[C@@]13C[C@@H](CC[C@H]12)C(C)(O)C3` (stereo not given in full), the “activation” value was -2.83%.
The same measure, in the same setting: as for `COc1ccc(CCCc2cc(O)c(OC)c(O)c2)c(O)c1O`, the figure is -6.06%.
Still for that read-out and setting: as for `C=C1C[C@@]23C=CC(=O)[C@@](C)(CCC(=O)Nc4c(O)ccc(C(=O)O)c4O)C2C[C@@H]1C(O)C3` (stereo not given in full), the figure is -3.59%.
Turning to `C=C(C)[C@@H]1CC[C@]2(C)CC[C@]3(C)[C@H](CC[C@@H]4[C@@]5(C)CC[C@H](O)C(C)(C)[C@@H]5CC[C@]43C)[C@@H]12`, the Potency result is “inactive”.
In the case of `O=C(O)[C@@]12CO[C@@]3(O)C4CCN(CC[C@H]31)[C@H]4c1c2[nH]c2ccccc12`, the “activation” value is 1.41%.
The same measure, in the same setting: next, `C[C@@]12CCC[C@@](C)(C(=O)O)[C@H]1C[C@@H](O)[C@]13C[C@H]4C[C@H](O[C@@]4(C)C1)[C@@H]23`: 1.86%; `CC(=O)NC[C@@H]1O[C@H](CC/C=C(C)/C(C)=C/C=O)[C@H](C)C[C@H]1O`: -4.65%; `OCc1ccc2ocnc2c1`: 1.53%.
In the case of `C/C=C1/CC[C@@H]2c3[nH]c4ccccc4c3CCN2C1`, the “activation” value is 1.46%.
For the compound `CN1C(=O)C2C(N=CN2C)N(C)C1=O` (stereo not given), the “activation” value was -0.494%.
In the case of `CC(=O)O[C@@H]1C=C2C(=O)OC[C@]2(O)[C@@]2(C)CCCC(C)(C)[C@H]12`, the “activation” value is 18.4%.
Regarding `CO[C@@H]1C[C@@H](C[C@H]2CC[C@H](C)[C@H]([C@@H](C)C(=O)O)O2)O[C@]2(O[C@](C)([C@H]3CC[C@@](C)([C@@H]4O[C@@H]([C@H]5O[C@](C)(O)[C@H](C)C[C@@H]5C)C[C@@H]4C)O3)C[C@H]2C)[C@@H]1C`, the Potency is 3.71 µM (active).
For `C=CC(C)(C)C(=O)[C@@H](C)[C@@H]1CC[C@](C)(C=C)O1`, the “activation” value is 2.71%.
Same read-out and setting: next, `C[C@@H]1O[C@@H](O[C@@H]2[C@@H](O)[C@H](O[C@@H]3[C@@H](O)[C@@H](O)C(O[C@H]4[C@H](OC(=O)[C@]56CCC(C)(C)C[C@H]5C5=CCC7[C@@]8(C)C[C@H](O)[C@H](O[C@@H]9C[C@H](CO)[C@@H](O)[C@H](O)[C@H]9O)[C@@](C)(CO)C8[C@H](O)C[C@@]7(C)[C@]5(C)CC6)OC[C@H](O)[C@@H]4O)O[C@H]3C)OC[C@H]2O)[C@H](O)[C@H](O)[C@H]1O` (stereo not given in full): -2.82% [at 27.5 µM]; `CCCCCCCCCCCCCCCC(=O)OC/C=C(\C)CCCC(C)CC(C)C(C)C` (stereo not given): 0.953%.
Still for that read-out and setting: as for `C[C@@H]1C(=O)[C@]23CC[C@H]1C[C@]21O[C@H]2C(C)(C)C=CC(=O)[C@@]23COC1=O`, the figure is -3.43%; as for `Oc1ccc(/C=C2/c3cc(O)cc(O)c3C(c3ccc(O)cc3)[C@H]2c2cc(O)cc(O)c2)cc1` (stereo not given in full), 1.87%; as for `CC12C[C@]3(O)O[C@@H](O1)[C@]1(COC(=O)c4ccccc4)[C@@H]3CC21OC1OC(CO)C(O)C(O)C1O` (stereo not given in full), -1.96%.
On the same count and under the same terms, next, `O=Cc1ccc2n1C[C@@]1(C[C@H](O)[C@@H](CO)O1)OC2`: -2.7%; `C=C[C@@]1(C)CC[C@@H]([C@H](C)C(=O)/C=C/C(C)C)O1`: 5.32%; `COc1ccc2cc(NC(=O)C3=NO[C@H]4[C@H](O)C=C[C@@H](Cl)[C@@]4(O)C3)c(=O)oc2c1OC`: 4.73%.
Turning to `C=C[C@]1(C)CC[C@@H]([C@H](C)C(=O)OCC)O1`, the “activation” value is 6.66% [at 27.5 µM].
The same measure, in the same setting: next, `CS/C=C/C(N)=O`: -0.587%; `COC1C(O)C(OC(N)=O)C(Oc2ccc3c(O)c(NC(=O)c4ccc(O)c(CC=C(C)C)c4)c(=O)oc3c2C)OC1(C)C` (stereo not given): 0.205%.
On the same count and under the same terms, next, `Cc1cc(O)cc2oc(C[C@H](C)O)cc(=O)c12`: -0.629%.
On the same count and under the same terms, as for `CC[C@@H]1C[C@@]2(CC)OC(=O)[C@@]3(CC)OC(=O)[C@@H]1[C@@H]23`, the figure is -2.21%.
As to `CCCCCCCCCCCCCCC[C@H](O)C[C@@H](O)C[C@@H](O)C[C@@H](O)C[C@@H](O)C[C@H]1CC=CC(=O)O1`, the “activation” value was 8.6%.
Still for that read-out and setting: as for `CCCCCC[C@H](CCCCC[C@@H](O)C(N)=O)OC(=O)[C@@H]1CC=CN1C(=O)c1ccccc1O`, the figure is 0.869%; as for `CC1=CC2=C[C@H](C)C[C@@]23OC(=C(C)C3=O)CC(C)(C)/C=C/C1=O`, -1.28%.
The same measure, in the same setting: as for `O=c1cc(-c2ccc(O)c(O[C@@H]3O[C@H](CO)[C@@H](O)[C@H](O)[C@H]3O)c2)oc2cc(O[C@@H]3O[C@H](CO)[C@@H](O)[C@H](O)[C@H]3O)cc(O)c12`, the figure is 0.597%.
The same measure, in the same setting: as for `COc1cc(O)c2c3c(c(O)cc(C)c13)C(=O)OC2`, the figure is 7.68%.
With `C=C1[C@H]2CC[C@@]3(C=CC(=O)[C@@](C)(CCC(=O)Nc4c(O)ccc(C(=O)O)c4O)C3C2)[C@H]1O` (stereo not given in full), the “activation” value was -5.44%.
The same measure, in the same setting: as for `O=C(O)Cc1c[nH]c2ccccc12`, the figure is 1.95%.
Same read-out and setting: as for `O=Cc1ccc2n1C[C@@]1(C[C@H](O)[C@H](O)CO1)OC2`, the figure is 3.01%.
Still for that read-out and setting: as for `CC1(C)[C@H](Br)CC[C@]23C[C@]4(C)C(=O)CC12C[C@H]34`, the figure is 1.75%; as for `C1=C2CCCN[C@@H]2[C@@H]2CCN3CCCC[C@@H]3[C@H](C1)C2`, -2%; as for `C=C1C[C@@]23C=CC(=O)[C@@](C)(CCCC(C)C(=O)O)[C@@H]2C[C@@H]1CC3` (stereo not given in full), -3%.
As to `CC(=O)O[C@H]1CC[C@@]2(C)C(CC[C@]3(C)C2CC=C2C4CC(C)(C)CC[C@]4(C)CC[C@]23C)C1(C)C` (stereo not given in full), the “activation” value was 1.57%.
The same measure, in the same setting: as for `COc1ccc([C@@H]2c3cc(OC)c(OC)cc3C(=O)C(C)C2C)cc1OC` (stereo not given in full), the figure is -0.983%.
Still for that read-out and setting: as for `C[C@@H]1O[C@H](c2c(O)cc(O)c3c(=O)cc(-c4ccc(O)cc4)oc23)[C@H](O)[C@H](O)[C@H]1O`, the figure is 3.05%.
